Experimental data published in PubChem BioAssay (EPA / NIEHS).
Active and inactive are the calls of the source. Rule for the calls: active = hit-call score of the fitted dose curve at least 0.9, where 1 is the maximum; inactive = score below 0.9.

Experiments:
Settings in all cases: mRNA level, 48 h; actives raise or lower the signal
[1] = read-out: ATP-citrate lyase (ACLY), ACLY (gene 47); assay: LTEA_HepaRG_ACLY: Life Technologies and Expression Analysis (LTEA) Assay for ATP-citrate lyase (ACLY) using HepaRG (AID 2283466)
Method in brief: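 qRT-PCR readout of ACLY transcript after 48 h chemical treatment of HepaRG cells; expression normalized to three housekeeping genes. Eight-point half-log series, highest 100 uM, 0.5% DMSO vehicle. Gain or loss fitted against DMSO baseline.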

[2] = read-out: Peroxisomal acyl-coenzyme A oxidase 1 (ACOX1) gene, ACOX1 (gene 51); assay: LTEA_HepaRG_ACOX1: Life Technologies and Expression Analysis (LTEA) Assay for Peroxisomal acyl-coenzyme A oxidase 1 (ACOX1) gene using HepaRG (AID 2283467)
Method in brief: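 HepaRG, 48 h chemical exposure, 8-pt half-log series from 100 uM top, 0.5% DMSO vehicle, duplicates. Readout: ACOX1 mRNA by Fluidigm qRT-PCR, housekeeping-normalized; bidirectional fit vs DMSO baseline.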

[3] = read-out: Alkaline Phosphatase, Placental (ALPP) gene, ALPP (gene 250); assay: LTEA_HepaRG_ALPP: Life Technologies and Expression Analysis (LTEA) Assay for Alkaline Phosphatase, Placental (ALPP) gene using HepaRG (AID 2283468);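 for AC50: differentiated human HepaRG liver cells in serum-free induction medium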
Method in brief: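 Expression of ALPP was quantified by qRT-PCR against three housekeeping genes in human HepaRG cultures treated for 48 h with an eight-point concentration series up to 100 uM. Activity in either direction was fitted relative to 0.5% DMSO.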

[4] = read-out: Bcl-2 (BAD) gene, BAD (gene 572); assay: LTEA_HepaRG_BAD: Life Technologies and Expression Analysis (LTEA) Assay for Bcl-2 (BAD) gene using HepaRG (AID 2283469)
Method in brief: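 HepaRG, 48 h exposure, 8-pt half-log curve from 100 uM in 0.5% DMSO, duplicates. Readout: TaqMan qRT-PCR for BAD mRNA, housekeeping-normalised (ACTB/GAPDH/POLR2A); gain or loss fitted against DMSO baseline.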

[5] = read-out: Bcl-2 (BAX) gene, BAX (gene 581); assay: LTEA_HepaRG_BAX: Life Technologies and Expression Analysis (LTEA) Assay for Bcl-2 (BAX) gene using HepaRG (AID 2283470)
Method in brief: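 Human HepaRG cells treated in duplicate for 48 h across eight concentrations (max 100 uM, 0.5% DMSO); BAX expression measured by qRT-PCR.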

[6] = read-out: adenosine kinase (ADK) gene, ADK (gene 132); assay: LTEA_HepaRG_ADK: Life Technologies and Expression Analysis (LTEA) Assay for adenosine kinase (ADK) gene using HepaRG (AID 2283471)
Method in brief: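 Read-out is ADK transcript level measured by qRT-PCR and normalised to three housekeeping genes. Cells are human HepaRG, dosed for 48 h at up to 100 uM in 0.5% DMSO. Gain or loss of signal is fitted against DMSO controls.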

[7] = read-out: Alpha-fetoprotein (AFP) gene, AFP (gene 174); assay: LTEA_HepaRG_AFP: Life Technologies and Expression Analysis (LTEA) Assay for Alpha-fetoprotein (AFP) gene using HepaRG (AID 2283472)
Method in brief: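 Measures AFP mRNA change in HepaRG after 48 h chemical exposure (8 half-log concentrations, highest 100 uM, 0.5% DMSO). Fold change relative to DMSO, fitted in both directions.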

BCL2L11 (gene 10018) = assay: LTEA_HepaRG_BCL2L11: Life Technologies and Expression Analysis (LTEA) Assay for Bcl-2 (BCL2L11) gene using HepaRG (AID 2283473)
Method in brief: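 Cells were plated, cultured 48 h, switched to serum-free induction medium, then dosed in duplicate for 48 h at eight half-log concentrations up to 100 uM. Lysates underwent RNA isolation and TaqMan qRT-PCR; gain or loss versus DMSO was fitted.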

[8] = read-out: Apolipoprotein A-V (APOA5) gene, APOA5 (gene 116519); assay: LTEA_HepaRG_APOA5: Life Technologies and Expression Analysis (LTEA) Assay for Apolipoprotein A-V (APOA5) gene using HepaRG (AID 2283474)
Method in brief: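 Human liver HepaRG cells are treated 48 h with test chemicals (100 uM top, half-log dilutions, 0.5% DMSO). APOA5 mRNA induction or loss is measured by qRT-PCR relative to vehicle.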

[9] = read-out: Apoptosis regulator Bcl-2 (Homo sapiens) (UniProt P10415); assay: LTEA_HepaRG_BCL2: Life Technologies and Expression Analysis (LTEA) Assay for Bcl-2 gene using HepaRG (AID 2283475)
Method in brief: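 Each chemical was tested in duplicate on HepaRG cultures held in serum-free induction medium for 48 h, highest concentration 100 uM with half-log dilutions. Transcript levels came from multiplexed qRT-PCR, normalised to housekeeping genes; activity was scored in either direction relative to DMSO.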

[10] = read-out: Bcl-2 (BID) gene, BID (gene 637); assay: LTEA_HepaRG_BID: Life Technologies and Expression Analysis (LTEA) Assay for Bcl-2 (BID) gene using HepaRG (AID 2283476)
Method in brief: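 Assay used HepaRG hepatic cells treated 48 h in serum-free medium with half-log dilutions from 100 uM. Endpoint: BID mRNA, qRT-PCR, normalized to ACTB/GAPDH/POLR2A.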

Caspase-3 (Homo sapiens) = Caspase-3 (Homo sapiens) (UniProt P42574); assay: LTEA_HepaRG_CASP3: Life Technologies and Expression Analysis (LTEA) Assay for cysteine-aspartic acid protease (CASP3) using HepaRG (AID 2283477)
Sequence of Caspase-3 (Homo sapiens) (P42574 whole entry, looked up): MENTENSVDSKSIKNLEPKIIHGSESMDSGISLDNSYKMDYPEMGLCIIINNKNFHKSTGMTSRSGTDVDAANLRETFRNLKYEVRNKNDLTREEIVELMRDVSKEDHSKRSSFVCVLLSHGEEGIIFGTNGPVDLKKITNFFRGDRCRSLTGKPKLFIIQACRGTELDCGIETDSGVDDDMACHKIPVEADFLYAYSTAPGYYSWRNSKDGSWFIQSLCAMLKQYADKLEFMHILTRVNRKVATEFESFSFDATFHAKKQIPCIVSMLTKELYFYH
Method in brief: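 In HepaRG liver cells dosed for 48 h at up to 100 uM (eight-point, duplicate), CASP3 expression changes are scored by qRT-PCR. Activity is fitted in both directions with 0.5% DMSO as baseline.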

[11] = read-out: Cytochrome P450 (CYP24A1), CYP24A1 (gene 1591); assay: LTEA_HepaRG_CYP24A1: Life Technologies and Expression Analysis (LTEA) Assay for Cytochrome P450 (CYP24A1) using HepaRG (AID 2283478)
Method in brief: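 Human liver HepaRG cultures receive each chemical for 48 h across an eight-point half-log series topping at 100 uM in 0.5% DMSO. Induction or suppression of CYP24A1 mRNA is scored relative to vehicle after housekeeping-gene normalization.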

[12] = read-out: Cytochrome P450 (CYP1A2), CYP1A2 (gene 1544); assay: LTEA_HepaRG_CYP1A2: Life Technologies and Expression Analysis (LTEA) Assay for Cytochrome P450 (CYP1A2) using HepaRG (AID 2283479)
Method in brief: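 Assesses CYP1A2 mRNA in human HepaRG liver cells after 48 h chemical exposure at up to 100 uM. Values come from qRT-PCR with bidirectional curve fitting relative to DMSO.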

[13] = read-out: cysteine-aspartic acid protease (CASP8), CASP8 (gene 841); assay: LTEA_HepaRG_CASP8: Life Technologies and Expression Analysis (LTEA) Assay for cysteine-aspartic acid protease (CASP8) using HepaRG (AID 2283480)
Method in brief: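 qRT-PCR readout of CASP8 mRNA, normalized to three housekeeping genes, after 48 h chemical exposure of HepaRG cells; 8-point half-log series, top 100 uM, 0.5% DMSO vehicle. Bidirectional curve fitting against DMSO baseline.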

[14] = read-out: Cytochrome P450 (CYP2B6), CYP2B6 (gene 1555); assay: LTEA_HepaRG_CYP2B6: Life Technologies and Expression Analysis (LTEA) Assay for Cytochrome P450 (CYP2B6) using HepaRG (AID 2283481)
Method in brief: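 Using 48 h treatment of HepaRG cells in serum-free induction medium, concentrations spanned half-log steps from 100 uM in 0.5% DMSO vehicle. CYP2B6 mRNA induction or loss is scored by qRT-PCR against DMSO.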

[15] = read-out: Cytochrome P450 2C19 (Homo sapiens) (UniProt P33261); assay: LTEA_HepaRG_CYP2C19: Life Technologies and Expression Analysis (LTEA) Assay for CYP2C19 using HepaRG (AID 2283482)
Method in brief: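 Human HepaRG liver cells received test chemicals for 48 h (highest 100 uM, half-log dilutions in 0.5% DMSO). CYP2C19 mRNA induction or loss is read by multiplexed qRT-PCR and fitted in both directions versus vehicle.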

CYP2C9 (gene 1559) = assay: LTEA_HepaRG_CYP2C9: Life Technologies and Expression Analysis (LTEA) Assay for CYP2C9 using HepaRG (AID 2283484)
Method in brief: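 HepaRG, 48 h dosing, 8-pt half-log series, top 100 uM, 0.5% DMSO vehicle. Read-out: CYP2C9 transcript by TaqMan qRT-PCR, housekeeping-normalized (ACTB/GAPDH/POLR2A). Gain or loss fitted vs DMSO baseline.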

CYP2E1 (gene 1571) = assay: LTEA_HepaRG_CYP2E1: Life Technologies and Expression Analysis (LTEA) Assay for CYP2E1 using HepaRG (AID 2283485)
Method in brief: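 Assay uses 48 h exposure of HepaRG hepatic cells, eight concentrations to 100 uM. Expression of CYP2E1 is quantified by TaqMan qRT-PCR with ACTB, GAPDH and POLR2A normalization; curves fitted in both directions relative to vehicle.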

Measured: AC50

Sequence of Cytochrome P450 2C19 (Homo sapiens) (P33261 whole entry, looked up): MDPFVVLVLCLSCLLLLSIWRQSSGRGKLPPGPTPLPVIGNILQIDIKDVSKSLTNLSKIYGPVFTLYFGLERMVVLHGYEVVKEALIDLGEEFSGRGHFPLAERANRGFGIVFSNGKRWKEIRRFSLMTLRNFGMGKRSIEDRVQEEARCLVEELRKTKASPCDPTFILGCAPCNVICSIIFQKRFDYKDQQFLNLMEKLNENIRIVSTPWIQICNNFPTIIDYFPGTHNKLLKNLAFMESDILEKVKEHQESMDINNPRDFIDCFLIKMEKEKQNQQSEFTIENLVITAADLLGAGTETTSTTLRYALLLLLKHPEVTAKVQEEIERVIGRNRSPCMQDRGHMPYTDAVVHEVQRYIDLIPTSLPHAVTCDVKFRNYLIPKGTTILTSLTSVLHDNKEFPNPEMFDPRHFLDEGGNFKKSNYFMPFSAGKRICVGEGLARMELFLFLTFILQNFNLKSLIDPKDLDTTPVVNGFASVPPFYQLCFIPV
Sequence of Apoptosis regulator Bcl-2 (Homo sapiens) (P10415 whole entry, looked up): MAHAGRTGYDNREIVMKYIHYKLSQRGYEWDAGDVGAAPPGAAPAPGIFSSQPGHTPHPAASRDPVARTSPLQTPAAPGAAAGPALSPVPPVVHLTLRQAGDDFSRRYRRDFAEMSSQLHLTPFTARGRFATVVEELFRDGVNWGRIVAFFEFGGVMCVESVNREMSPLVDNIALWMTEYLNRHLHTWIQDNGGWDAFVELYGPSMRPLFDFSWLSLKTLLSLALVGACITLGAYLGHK

CCCCCCOC(=O)c1ccccc1C(=O)OCCCCCC
active: [12] 50 µM
inactive: all other assays above

Cc1cc(-c2ccc(N)c(C)c2)ccc1N
active: [7] 34 µM | [12] 37 µM | [14] 9.15 µM | CYP2E1 (gene 1571) 16.3 µM
inactive: all other assays above

Cc1ccccc1CO[C@@H]1C[C@@]2(C(C)C)CC[C@]1(C)O2
active: [12] 76.3 µM | [14] 15.9 µM | [15] 32.5 µM | CYP2E1 (gene 1571) 50 µM
inactive: all other assays above

Oc1c(Cl)c(Cl)c(Cl)c(Cl)c1Cl
inactive: [4] | [5] | [9] | [11]
active: [1] 1.61 µM | [2] 3.29 µM | [3] 5.48 µM | [6] 6.68 µM | [7] 3.19 µM | BCL2L11 (gene 10018) 6.24 µM | [8] 3.95 µM | [10] 4.97 µM | Caspase-3 (Homo sapiens) 6.5 µM | [12] 3.83 µM | [13] 6.64 µM | [14] 3.43 µM | [15] 4.27 µM | CYP2C9 (gene 1559) 3.08 µM | CYP2E1 (gene 1571) 1.94 µM

Cc1ccccc1[N+](=O)[O-]
active: [14] 13.9 µM
inactive: all other assays above

COc1ccc(O)c(C(C)(C)C)c1
inactive: all assays above

CCOCCOC(C)=O
active: [14] 20.3 µM
inactive: all other assays above

Cc1ccccc1O
active: [14] 24.4 µM
inactive: all other assays above

CCOC(=O)C(O)(c1ccc(Cl)cc1)c1ccc(Cl)cc1
active: [12] 66.5 µM | [14] 69.1 µM | CYP2E1 (gene 1571) 30.4 µM
inactive: all other assays above

C=CC(N)=O
not listed: [15]
inactive: all other assays above

ClC(Cl)=C(c1ccc(Cl)cc1)c1ccc(Cl)cc1
active: [14] 1.59 µM | [15] 7.61 µM | CYP2E1 (gene 1571) 50.7 µM
inactive: all other assays above

c1ccc(-c2ccccc2)cc1
inactive: all assays above

C[C@]12CCC(=O)C=C1CC[C@@H]1[C@@H]2CC[C@@]2(C)[C@H]1CC[C@]2(C)O
active: [1] 45.8 µM | [3] 24.5 µM | [7] 63.6 µM | [8] 45.8 µM | [9] 10.9 µM | [10] 45.8 µM | [12] 45.8 µM | [14] 10.8 µM | [15] 0.207 µM | CYP2E1 (gene 1571) 79.5 µM
inactive: [2] | [5] | [6] | BCL2L11 (gene 10018) | Caspase-3 (Homo sapiens) | [11] | [13] | CYP2C9 (gene 1559)
